We go through 21 compounds from PubChem BioAssay (NCATS).

Test [1] has as its target Rap guanine nucleotide exchange factor 3 (Homo sapiens) (UniProt O95398). Briefly: Confirmatory qHTS for agonist of cAMP-regulated guanine nucleotide exchange factor 3 (EPAC1) (AID 1645881).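 Note: EPAC1 catalysed release of BODIPY-GDP from Rap1B seen as fluorescence loss; 100% = effect of cAMP agonist control; nearly all actives have a fitted effect of over 75% in size.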
In test [2] the target is Rap guanine nucleotide exchange factor 4 (Homo sapiens) (UniProt Q8WZA2). Briefly: Confirmatory qHTS for agonist of cAMP-regulated guanine nucleotide exchange factor 4 (EPAC2) (AID 1645884).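 Note: nucleotide exchange releases bodipy-GDP from Rap1 and this lowers its fluorescence; % is set by controls: 0 for no effect and ±100 for the full control effect; nearly all actives have a fitted effect of over 65% in size.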 For orientation: qHTS replaces the single test concentration by a dilution series.
The target is the same in test [3]. Briefly: Confirmatory qHTS for antagonist of cAMP-regulated guanine nucleotide exchange factor 4 (EPAC2) (AID 1645885). For activity change, negative = inhibition: % is set by controls: 0 for no effect and ±100 for the full control effect. Note: nearly all actives have a fitted effect of over 25% in size. Note: potency is the fitted concentration of half-maximal effect.
The target of test [4] is Rap guanine nucleotide exchange factor 3 (Homo sapiens) (UniProt O95398). Briefly: Counterscreen qHTS for antagonist of cAMP-regulated guanine nucleotide exchange factor 3 (EPAC1) (AID 1645888). Note: % of control where 0% means no effect. The method in brief: (§1)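 Measured: fluorescence of BODIPY-GDP bound to Rap1B, which falls as exchange proceeds. Conditions include 50 uM competing GDP, 5 and 30 min reads, and a later cAMP challenge for antagonist detection.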

The target is the same in test [5]. Briefly: Counterscreen qHTS for agonist of cAMP-regulated guanine nucleotide exchange factor 3 (EPAC1) (AID 1645889). For activation: % of control where 0% means no effect. Note: nearly all actives have a fitted effect of over 40% in size. Note: potency is the fitted concentration of half-maximal effect. The procedure, abridged:
as §1
(A counterscreen serves to expose hits that act by an unwanted route or on another target.)

Records with an inconclusive call do not appear. A number with no mark means an inactive call. Calls of active or inactive are those of the source. Calls come from the whole dose curve; as a rule, active = well fitted curve in the direction sought with a large enough effect; inconclusive = small, poorly fitted or top-dose-only effect, or another doubt; inactive = no such curve, though single readings can be large; an effect the other way counts as inactive or inconclusive.

Sequence of Rap guanine nucleotide exchange factor 3 (Homo sapiens) (O95398 whole entry, looked up): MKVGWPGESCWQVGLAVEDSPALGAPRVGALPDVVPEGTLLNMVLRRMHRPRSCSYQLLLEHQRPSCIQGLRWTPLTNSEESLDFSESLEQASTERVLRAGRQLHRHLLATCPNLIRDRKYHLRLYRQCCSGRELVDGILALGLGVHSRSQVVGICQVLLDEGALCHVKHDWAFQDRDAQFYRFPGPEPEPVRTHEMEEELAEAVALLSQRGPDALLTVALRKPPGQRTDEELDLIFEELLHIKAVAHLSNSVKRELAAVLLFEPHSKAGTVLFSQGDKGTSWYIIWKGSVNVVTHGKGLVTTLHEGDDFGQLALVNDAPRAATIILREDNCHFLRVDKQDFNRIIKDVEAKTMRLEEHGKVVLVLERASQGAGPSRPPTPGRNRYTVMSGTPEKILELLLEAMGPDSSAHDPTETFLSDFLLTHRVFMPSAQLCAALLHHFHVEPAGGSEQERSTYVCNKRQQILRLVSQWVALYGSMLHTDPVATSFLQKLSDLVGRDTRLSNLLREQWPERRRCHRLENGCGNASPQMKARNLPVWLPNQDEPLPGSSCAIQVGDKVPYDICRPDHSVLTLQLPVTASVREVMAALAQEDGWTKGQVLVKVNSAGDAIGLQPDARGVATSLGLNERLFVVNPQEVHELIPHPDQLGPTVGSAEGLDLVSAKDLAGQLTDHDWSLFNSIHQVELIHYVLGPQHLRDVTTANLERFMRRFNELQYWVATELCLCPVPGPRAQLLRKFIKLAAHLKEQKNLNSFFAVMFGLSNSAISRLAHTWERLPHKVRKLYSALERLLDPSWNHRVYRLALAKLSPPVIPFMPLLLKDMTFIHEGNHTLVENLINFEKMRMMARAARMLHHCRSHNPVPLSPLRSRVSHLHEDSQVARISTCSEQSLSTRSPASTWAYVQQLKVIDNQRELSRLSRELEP
Sequence of Rap guanine nucleotide exchange factor 4 (Homo sapiens) (Q8WZA2 whole entry, looked up): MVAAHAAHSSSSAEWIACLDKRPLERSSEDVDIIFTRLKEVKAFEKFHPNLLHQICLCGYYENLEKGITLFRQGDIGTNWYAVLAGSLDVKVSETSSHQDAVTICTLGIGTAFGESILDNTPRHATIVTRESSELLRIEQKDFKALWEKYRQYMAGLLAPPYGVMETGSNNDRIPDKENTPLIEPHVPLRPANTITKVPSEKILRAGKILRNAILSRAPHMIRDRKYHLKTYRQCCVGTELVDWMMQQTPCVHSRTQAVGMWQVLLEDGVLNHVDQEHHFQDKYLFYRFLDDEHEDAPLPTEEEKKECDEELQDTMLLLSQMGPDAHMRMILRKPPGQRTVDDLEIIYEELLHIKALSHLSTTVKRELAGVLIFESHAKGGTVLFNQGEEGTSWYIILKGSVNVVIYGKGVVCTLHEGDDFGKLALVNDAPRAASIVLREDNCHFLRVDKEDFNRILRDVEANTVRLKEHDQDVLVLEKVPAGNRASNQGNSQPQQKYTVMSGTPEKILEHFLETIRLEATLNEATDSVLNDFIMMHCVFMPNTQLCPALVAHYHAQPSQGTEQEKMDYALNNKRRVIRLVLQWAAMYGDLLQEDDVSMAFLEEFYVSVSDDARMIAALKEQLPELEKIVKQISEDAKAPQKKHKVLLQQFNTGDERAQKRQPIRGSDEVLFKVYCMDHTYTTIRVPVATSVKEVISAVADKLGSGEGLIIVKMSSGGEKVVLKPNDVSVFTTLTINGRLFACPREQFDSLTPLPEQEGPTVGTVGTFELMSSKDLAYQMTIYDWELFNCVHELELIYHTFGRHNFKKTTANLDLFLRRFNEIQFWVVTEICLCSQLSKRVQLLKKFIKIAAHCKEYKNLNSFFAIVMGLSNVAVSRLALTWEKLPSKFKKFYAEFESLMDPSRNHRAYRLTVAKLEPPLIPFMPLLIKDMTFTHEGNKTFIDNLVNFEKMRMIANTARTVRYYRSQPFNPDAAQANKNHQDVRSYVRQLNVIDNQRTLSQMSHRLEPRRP

On to `Cc1ccc2oc(=O)n(Cc3ccccc3OC(C)C)c2c1`, for which the Potency result in test [1], in test [2], in test [4] and in test [5] was “inactive” each time. Moreover, the Potency in test [3] was 7.57 µM (active).

With `CCC(=O)N(CCC(c1ccccc1)c1ccc2c(c1)OCO2)Cc1ccc(OC(C)C)cc1` (stereo not given), the Potency result in test [1], in test [2], in test [3], in test [4] and in test [5] was “inactive” in each case.

On to `CSc1cccc(NC(=O)Cn2nnc(C(=O)NCCc3ccccc3)c2N)c1`, for which the Potency entry in test [1], in test [2], in test [4] and in test [5] was “inactive” in each case. Moreover, the outcome in test [3] was “inactive [at 12.7 µM]”.

Turning to `CCOc1cc(/C=C/C(=O)OCC(=O)NCc2ccco2)cc(Cl)c1OC`, the Potency entry in test [1], in test [2], in test [3], in test [4] and in test [5] was “inactive” each time.

Take `CCCC(=O)OCCNc1cc(SCc2ccco2)c2nonc2c1[N+](=O)[O-]`: the Potency result in test [1] and in test [3] was “inactive” in each case. The activation in test [2] was 4.83% [at 17.1 µM, percent relative to cAMP agonist control]; in test [5], 26.5% [at 30.8 µM]. Also, in test [4], the activity change, negative = inhibition is 14.3% [at 30.8 µM].

As to `CCc1ccc(-n2c(CCC(=O)O)ccc2-c2cccs2)cc1`, the Potency result in test [1], in test [2], in test [3], in test [4] and in test [5] was “inactive” each time.

As to `CCCCC(CC)C(=O)Oc1ccc(O)c(C(C)(C)C)c1` (stereo not given), the Potency entry in test [1] and in test [3] was “inactive” in each case. The activation was -3.79% [at 17.1 µM, percent relative to cAMP agonist control] in test [2] and -16.7% [at 30.8 µM] in test [5]. The activity change, negative = inhibition in test [4] was 0.29% [at 30.8 µM].

For the compound `O=[N+]([O-])c1ccc(NS(=O)(=O)c2ccc(Cl)c(Cl)c2)cc1`, the Potency entry in test [1], in test [2], in test [3], in test [4] and in test [5] was “inactive” each time.

`CCCCCNC(=O)C(C#N)c1nc2ccccc2nc1N1CCCC1` (stereo not given): the Potency result in test [1] and in test [3] was “inactive” in each case. For the same compound, the activation is -33.7% [at 17.1 µM, percent relative to cAMP agonist control] in test [2] and -1.55% [at 30.8 µM] in test [5]. Besides, the activity change, negative = inhibition in test [4] was -27.7% [at 30.8 µM].

Regarding `COC(=O)c1nn(-c2ccccc2)c(Sc2ccc(OC)cc2)c1/C=N/O`, the Potency result in test [1] and in test [3] was “inactive” throughout. The activation is -5.43% [at 17.1 µM, percent relative to cAMP agonist control] in test [2] and 23% [at 30.8 µM] in test [5]. Moreover, the activity change, negative = inhibition in test [4] was -27.4% [at 30.8 µM].

On to `Cn1c(COc2ccccc2C(C)(C)C)nc2ccccc21`, for which the Potency result in test [1], in test [2], in test [3] and in test [4] was “inactive” throughout. Also, the Potency in test [5] is 15.8 µM (active).

Turning to `CCc1ccc(N(C(=O)c2csnn2)C(C(=O)NCc2ccccc2)c2ccco2)cc1` (stereo not given), the Potency result in test [1], in test [2], in test [4] and in test [5] was “inactive” throughout. The Potency in test [3] was 16.9 µM (active).

With `Nc1ccc(C(=O)N/N=C/c2cn(Cc3ccccc3F)c3ccccc23)cc1`, the Potency result in test [1] and in test [3] was “inactive” each time. In addition, the activation was 7.25% [at 17.1 µM, percent relative to cAMP agonist control] in test [2] and 39.9% [at 30.8 µM] in test [5]. In addition, in test [4], the activity change, negative = inhibition was 31.2% [at 30.8 µM].

With `Cc1cc(C)n2nc(C(=O)N/N=C/c3c4ccccc4cc4ccccc34)nc2n1`, the Potency result in test [1] and in test [3] was “inactive” throughout. The activation was 2.45% [at 17.1 µM, percent relative to cAMP agonist control] in test [2] and 34.9% [at 30.8 µM] in test [5]. The activity change, negative = inhibition in test [4] was 4.99% [at 30.8 µM].

For `COc1cccc(C2CC(c3cccs3)=NN2C(=O)c2ccco2)c1O` (stereo not given), the Potency entry in test [1] and in test [3] was “inactive” each time. Further, the activation is 3.1% [at 17.1 µM, percent relative to cAMP agonist control] in test [2] and 8.43% [at 30.8 µM] in test [5]. Besides, in test [4], the activity change, negative = inhibition was -12.7% [at 30.8 µM].

As to `CCc1ccc(N=C2NC(=O)/C(=C/c3cc(Br)c(OCC(=O)O)c(OC)c3)S2)cc1`, the Potency result in test [1] and in test [3] was “inactive” each time. Moreover, the activation was -6.04% [at 17.1 µM, percent relative to cAMP agonist control] in test [2] and 15.5% [at 30.8 µM] in test [5]. The activity change, negative = inhibition in test [4] was -19.5% [at 30.8 µM].

Regarding `COc1cccc(OCc2cc(/C=N/Nc3ccc(C(=O)O)cc3)ccc2OC)c1`, the Potency result in test [1] and in test [3] was “inactive” in each case. Besides, the activation in test [2] is 6.81% [at 17.1 µM, percent relative to cAMP agonist control]; in test [5], 21.5% [at 30.8 µM]. In addition, the activity change, negative = inhibition in test [4] was -4.72% [at 30.8 µM].

For the compound `Cc1ccc(/C=C/C(=O)Nc2nnc(SCc3ccc(C#N)cc3)s2)o1`, the Potency result in test [1], in test [2], in test [3], in test [4] and in test [5] was “inactive” throughout.

In the case of `COc1cc(O)c(C(CC(=O)N2CCCC(C)C2)c2ccc3c(c2)OCO3)c(OC)c1` (stereo not given), the Potency result in test [1] and in test [3] was “inactive” each time. Besides, the activation was -10.6% [at 17.1 µM, percent relative to cAMP agonist control] in test [2] and 13.2% [at 30.8 µM] in test [5]. For the same compound, the activity change, negative = inhibition in test [4] is -20% [at 30.8 µM].

With `O=C1CC(c2ccccc2)=NN1c1nc(-c2ccccc2)cs1`, the Potency entry in test [1], in test [2], in test [3], in test [4] and in test [5] was “inactive” in each case.

As to `O=C(Nc1ccc(N2CCC(N3CCCCC3)CC2)c(C(=O)O)c1)c1ccc(Br)cc1`, the Potency result in test [1], in test [2], in test [4] and in test [5] was “inactive” each time. For the same compound, in test [3], the outcome is “inactive; activator; fitted 1.6944 uM [at 12.7 µM]”.
